Assay results from PubChem BioAssay (NCATS).
A number with no mark means an inactive call. Records with an inconclusive call do not appear. Active and inactive are the calls of the source. Unless noted, calls come from the whole dose curve; as a rule, active = well fitted inhibition curve with a large enough effect; inconclusive = small, poorly fitted or top-dose-only effect; inactive = flat fitted curve, though single readings scatter.

Molecular target: Peptidyl-prolyl cis-trans isomerase NIMA-interacting 1 (Homo sapiens) (UniProt Q13526)
Sequence (Q13526 whole entry, looked up): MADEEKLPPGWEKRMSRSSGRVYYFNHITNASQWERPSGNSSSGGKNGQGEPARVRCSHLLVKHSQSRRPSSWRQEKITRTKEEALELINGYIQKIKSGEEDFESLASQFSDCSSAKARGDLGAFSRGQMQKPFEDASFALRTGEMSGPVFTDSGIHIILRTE
Assay: qHTS Validation Assay to Find Inhibitors of Pin1 (AID 504536; active = well fitted inhibition curve with a large enough effect in the polarisation, with a control signal flat, not every such curve was filed as active; the % refers to the polarisation;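 for activity, negative = inhibition: 0% = full Pin1 enzyme wells and -100% = no-enzyme wells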)
Conditions: Pin1 fluorescence polarization peptide binding assay; series mostly up to 57.5 µM; activity, negative = inhibition: at the top concentration
Method in brief: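 Fluorescence polarization competition: compounds (titration) displace HiFluor-488-labeled Pin1-1b peptide from Pin1 (0.3 uM final) in pH 7.5 HEPES buffer with DTT, 10 min at room temperature; %Activity normalized to no-enzyme wells, curves fitted.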
Potency is the fitted concentration of half-maximal effect.

Row | SMILES | activity, negative = inhibition [%] | Potency
1 | CC(C)ON([C@@H](C(=O)NO)C(C)C)S(=O)(=O)c1ccc(-c2ccccc2)cc1 | 19.4 | 
2 | O=c1[nH]c2cc(Cl)c(Cl)cc2[nH]c1=O | -6.04 | 
3 | CN1CCc2cccc3c2C1Cc1ccc(O)c(O)c1-3 (configuration not stated) | -0.878 | 
4 | CC(=O)N[C@H](C(=O)O)C(C)(C)SN=O | -3.25 | 
5 | Cc1ccc(C(=O)O[C@H](C(=O)O)[C@@H](OC(=O)c2ccc(C)cc2)C(=O)O)cc1 (tested in a mixture with another compound) | -10.9 | 
6 | CN(C)c1ccc(/C=C2\C(=O)Nc3ccccc32)cc1 | 24.9 | 
7 | Cn1ncc(S(=O)(=O)Cc2ccccc2)c(Br)c1=O | -22.6 | 
8 | CCNC(=O)[C@H]1O[C@@H](n2cnc3c(N)nc(NCCc4ccc(CCC(=O)O)cc4)nc32)[C@H](O)[C@@H]1O | -7.49 | 
9 | O=Nc1ccc2oc(=O)ccc2c1 | 0.0912 | 
10 | O=C(O)CC[C@@H](C(=O)O)N1C(=O)c2ccccc2C1=O | 6.71 | 
11 | C=C[C@@H]1CN2CC[C@@H]1C[C@H]2[C@H](O)c1ccnc2ccc(OC)cc12 | -0.916 | 
12 | CCN1/C(=C/C(C)=O)Sc2ccc(OC)cc21 | -5.44 | 
13 | N=c1ccn2c(n1)O[C@H]1[C@H](O)[C@@H](CO)O[C@H]12 | 8.74 | 
14 | CC[C@@H](C)[C@H]1O[C@]2(CC[C@H]1C)C[C@@H]1C[C@@H](CC=C(C)[C@@H](O[C@H]3C[C@H](OC)[C@@H](O[C@H]4C[C@H](OC)[C@@H](O)[C@H](C)O4)[C@H](C)O3)[C@@H](C)C=CC=C3CO[C@@H]4[C@H](O)C(C)=C[C@@H](C(=O)O1)[C@]34O)O2 | 18.9 | 
15 | CNC(=O)[C@H]1O[C@@H](n2cnc3c(NCc4ccc(N)cc4)ncnc32)[C@H](O)[C@@H]1O | -0.635 | 
16 | Oc1ccc(C2CNCc3sccc32)cc1O (configuration not stated) | 0.0854 | 
17 | COc1ccc2c(c1)CCC1C2CC[C@@]2(C)C1CC[C@@H]2NCCCCCCN1C(=O)CCC1=O (some centres not stated) | 1.27 | 
18 | OC[C@H]1O[C@@H](n2cnc3c(NC4CCCC4)ncnc32)[C@H](O)[C@@H]1O | 10.9 | 

Row | SMILES | activity, negative = inhibition [%] | Potency
19 | NS(=O)(=O)C#Cc1ccccc1 | -1.08 | 
20 | OCC1O[C@H]([S-])[C@H](O)[C@@H](O)[C@@H]1O.[Au+] (some centres not stated) |  | 4.26 µM (active)
21 | C=C[C@H]1CN2CC[C@@H]1C[C@@H]2[C@@H](O)c1ccnc2ccc(OC)cc12 | 0.797 | 
22 | Nc1nc(Cl)nc2c1ncn2[C@@H]1O[C@H](COP(=O)(O)OP(=O)(O)OP(=O)(O)O)[C@@H](O)[C@H]1O |  | 30.1 µM (active)
23 | CCCCCCCCCCCCCCCC(=O)OC(CC(=O)O)C[N+](C)(C)C (configuration not stated) | 0.299 | 
24 | CC(C)(C)c1ccc(S(=O)(=O)/C=C/C#N)cc1 | 7.7 | 
25 | C[N+]1(C)C2CC(OC(=O)[C@H](CO)c3ccccc3)CC1C1OC12 (some centres not stated) |  | inactive
26 | S=C(S)OC1CC2CC1C1CCCC21 (configuration not stated) | -1.09 | 
27 | CC(=O)/C=C1\C(=O)N(C)c2ccccc21 | 0.0826 | 
28 | COc1cc(OC)c(/C=C2/C(=O)Nc3ccccc32)c(OC)c1 | -1.8 | 
29 | Nc1nc(Cl)nc2c1ncn2[C@@H]1O[C@H](CO)[C@@H](O)[C@H]1O | -4.5 | 
30 | CN(C)c1nc(N)c(C(=O)N=C(N)N)nc1Cl | -10.5 | 
31 | c1ccc(-c2ccccn2)nc1 | 6.7 | 
32 | CN1CCc2cc(O)c(O)cc2C(c2ccccc2)C1 (configuration not stated) | -5.89 | 
33 | CCCCN1CCC(n2c(=O)[nH]c3ccccc32)CC1 | 7.32 | 
34 | CCCCCCCCCCCCCCCCCCNC(=O)OCC(COP(=O)([O-])OCC[n+]1ccsc1)OC (configuration not stated) | -22.9 | 
35 | CN1[C@@H](CC(=O)c2ccccc2)CCC[C@H]1C[C@H](O)c1ccccc1 | -3.85 | 
36 | CCCCCCCCCCCCCCCC(=O)NCC(COP(=O)([O-])OCC[N+](C)(C)C)OCC (configuration not stated) | 11.8 | 

Molecular target: Phosphoglycerate kinase, glycosomal (Trypanosoma brucei brucei) (UniProt P07378)
Sequence (P07378 whole entry, looked up): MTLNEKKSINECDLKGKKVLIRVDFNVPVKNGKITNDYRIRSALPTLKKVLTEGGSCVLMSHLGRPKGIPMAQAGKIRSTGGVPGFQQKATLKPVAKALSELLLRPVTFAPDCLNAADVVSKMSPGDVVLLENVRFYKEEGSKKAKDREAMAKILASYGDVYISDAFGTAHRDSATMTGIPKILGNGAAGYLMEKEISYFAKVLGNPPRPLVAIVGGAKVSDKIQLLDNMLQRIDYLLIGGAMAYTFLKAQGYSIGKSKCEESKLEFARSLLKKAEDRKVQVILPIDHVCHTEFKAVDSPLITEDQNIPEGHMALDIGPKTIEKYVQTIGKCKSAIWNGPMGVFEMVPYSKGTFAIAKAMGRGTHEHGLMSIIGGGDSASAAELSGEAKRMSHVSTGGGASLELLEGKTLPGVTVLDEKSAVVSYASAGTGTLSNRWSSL
Assay: qHTS Validation Assay to Find Inhibitors of Phosphoglycerate Kinase (AID 504547);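 for activity, negative = inhibition: control wells lack PGK and mark full inhibition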
Conditions: enzymatic PGK inhibition, coupled luminescence read-out; series mostly up to 57.5 µM; activity, negative = inhibition: at the top concentration
Method in brief: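 PGK activity was coupled to GAPDH (100nM final), which generates the unstable substrate 1,3-bisphosphoglycerate in-well. Reactions ran 60 minutes at room temperature in 100mM TEA pH 7.6, 5mM MgCl2, 0.01% Tween-20, then Kinase-Glo Plus luminescence was read.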

Row | SMILES | activity, negative = inhibition [%] | Potency
37 | CC(C)ON([C@@H](C(=O)NO)C(C)C)S(=O)(=O)c1ccc(-c2ccccc2)cc1 | 3.38 | 
38 | O=c1[nH]c2cc(Cl)c(Cl)cc2[nH]c1=O | -1.59 | 
39 | CN1CCc2cccc3c2C1Cc1ccc(O)c(O)c1-3 (configuration not stated) | 4.55 | 
40 | CC(=O)N[C@H](C(=O)O)C(C)(C)SN=O | 8.14 | 
41 | Cc1ccc(C(=O)O[C@H](C(=O)O)[C@@H](OC(=O)c2ccc(C)cc2)C(=O)O)cc1 (tested in a mixture with another compound) | 10.1 | 
42 | CN(C)c1ccc(/C=C2\C(=O)Nc3ccccc32)cc1 | -6.36 | 
43 | Cn1ncc(S(=O)(=O)Cc2ccccc2)c(Br)c1=O | 25.9 | 
44 | CCNC(=O)[C@H]1O[C@@H](n2cnc3c(N)nc(NCCc4ccc(CCC(=O)O)cc4)nc32)[C@H](O)[C@@H]1O | 2.35 | 
45 | O=Nc1ccc2oc(=O)ccc2c1 | 3.51 | 
46 | O=C(O)CC[C@@H](C(=O)O)N1C(=O)c2ccccc2C1=O | 6.9 | 
47 | C=C[C@@H]1CN2CC[C@@H]1C[C@H]2[C@H](O)c1ccnc2ccc(OC)cc12 | 8.09 | 
48 | CCN1/C(=C/C(C)=O)Sc2ccc(OC)cc21 | -0.033 | 
49 | N=c1ccn2c(n1)O[C@H]1[C@H](O)[C@@H](CO)O[C@H]12 | 7.6 | 
50 | CC[C@@H](C)[C@H]1O[C@]2(CC[C@H]1C)C[C@@H]1C[C@@H](CC=C(C)[C@@H](O[C@H]3C[C@H](OC)[C@@H](O[C@H]4C[C@H](OC)[C@@H](O)[C@H](C)O4)[C@H](C)O3)[C@@H](C)C=CC=C3CO[C@@H]4[C@H](O)C(C)=C[C@@H](C(=O)O1)[C@]34O)O2 | 9.08 | 
51 | CNC(=O)[C@H]1O[C@@H](n2cnc3c(NCc4ccc(N)cc4)ncnc32)[C@H](O)[C@@H]1O | 6.66 | 
52 | Oc1ccc(C2CNCc3sccc32)cc1O (configuration not stated) | 2.79 | 
53 | COc1ccc2c(c1)CCC1C2CC[C@@]2(C)C1CC[C@@H]2NCCCCCCN1C(=O)CCC1=O (some centres not stated) | 3.76 | 
54 | OC[C@H]1O[C@@H](n2cnc3c(NC4CCCC4)ncnc32)[C@H](O)[C@@H]1O | 3.96 | 

Row | SMILES | activity, negative = inhibition [%] | Potency
55 | NS(=O)(=O)C#Cc1ccccc1 | 9.97 | 
56 | OCC1O[C@H]([S-])[C@H](O)[C@@H](O)[C@@H]1O.[Au+] (some centres not stated) |  | 8.49 µM (active)
57 | C=C[C@H]1CN2CC[C@@H]1C[C@@H]2[C@@H](O)c1ccnc2ccc(OC)cc12 | 10.9 | 
58 | Nc1nc(Cl)nc2c1ncn2[C@@H]1O[C@H](COP(=O)(O)OP(=O)(O)OP(=O)(O)O)[C@@H](O)[C@H]1O | -5.72 | 
59 | CCCCCCCCCCCCCCCC(=O)OC(CC(=O)O)C[N+](C)(C)C (configuration not stated) | -0.356 | 
60 | CC(C)(C)c1ccc(S(=O)(=O)/C=C/C#N)cc1 | 0.373 | 
61 | C[N+]1(C)C2CC(OC(=O)[C@H](CO)c3ccccc3)CC1C1OC12 (some centres not stated) |  | inactive
62 | S=C(S)OC1CC2CC1C1CCCC21 (configuration not stated) | 8.85 | 
63 | CC(=O)/C=C1\C(=O)N(C)c2ccccc21 | 4.33 | 
64 | COc1cc(OC)c(/C=C2/C(=O)Nc3ccccc32)c(OC)c1 | 10.6 | 
65 | Nc1nc(Cl)nc2c1ncn2[C@@H]1O[C@H](CO)[C@@H](O)[C@H]1O | 6.48 | 
66 | CN(C)c1nc(N)c(C(=O)N=C(N)N)nc1Cl | -0.373 | 
67 | c1ccc(-c2ccccn2)nc1 | -1.9 | 
68 | CN1CCc2cc(O)c(O)cc2C(c2ccccc2)C1 (configuration not stated) | 12.8 | 
69 | CCCCN1CCC(n2c(=O)[nH]c3ccccc32)CC1 | 10.2 | 
70 | CCCCCCCCCCCCCCCCCCNC(=O)OCC(COP(=O)([O-])OCC[n+]1ccsc1)OC (configuration not stated) | 6.6 | 
71 | CN1[C@@H](CC(=O)c2ccccc2)CCC[C@H]1C[C@H](O)c1ccccc1 | 2.88 | 
72 | CCCCCCCCCCCCCCCC(=O)NCC(COP(=O)([O-])OCC[N+](C)(C)C)OCC (configuration not stated) | 10.5 | 
